In PMC7862700, “An all-to-all approach to the identification of sequence-specific readers for epigenetic DNA modifications on cytosine” one finds binding signal data, which are given here for eight sequences.

What all share (assay): DAPPL (digital affinity profiling via proximity ligation, sequencing); 10 mM Tris-HCl pH 7.5, 50 mM NaCl, 1 mM DTT, 4% glycerol, room temperature, 30 min; GST-TFs on glutathione beads, 16-mer random dsDNA library, 0.1% formaldehyde crosslink after washing; high values mean tight binding
Conditions in all cases: protein: recombinant; tags: N-terminal GST; dsDNA, one strand shown

One assay deals with T1, ERF (Homo sapiens, UniProt P50548 1-548).
T1 sequence: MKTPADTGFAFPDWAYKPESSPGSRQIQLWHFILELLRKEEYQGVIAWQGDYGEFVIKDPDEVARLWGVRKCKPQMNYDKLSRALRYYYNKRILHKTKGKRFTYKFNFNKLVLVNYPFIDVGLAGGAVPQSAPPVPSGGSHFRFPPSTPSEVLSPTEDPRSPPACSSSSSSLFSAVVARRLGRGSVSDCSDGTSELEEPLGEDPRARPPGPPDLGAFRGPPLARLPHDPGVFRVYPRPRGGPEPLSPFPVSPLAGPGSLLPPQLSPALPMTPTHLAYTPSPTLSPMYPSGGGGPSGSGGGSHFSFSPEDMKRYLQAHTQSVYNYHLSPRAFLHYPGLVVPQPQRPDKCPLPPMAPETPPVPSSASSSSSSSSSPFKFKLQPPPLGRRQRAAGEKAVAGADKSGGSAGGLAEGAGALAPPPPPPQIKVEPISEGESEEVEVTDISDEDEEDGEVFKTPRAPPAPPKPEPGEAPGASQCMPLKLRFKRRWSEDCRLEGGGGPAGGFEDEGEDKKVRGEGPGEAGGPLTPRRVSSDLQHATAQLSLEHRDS
Summed up:
(§1)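 Binding signal is defined as a hexamer's read frequency for one factor over its frequency for the tag-only sample. To obtain reads, GST-fused human transcription factors were expressed in yeast, captured on glutathione beads, barcoded with DNA and pooled with that sample. Pools met 200 nmole of a 16-mer random double-stranded DNA library in Tris/NaCl/DTT/glycerol buffer for 30 min at room temperature before washing, 0.1% formaldehyde crosslinking, proximity ligation (BsaI/T4 ligase, 1 h, 37 °C), PCR and Illumina NextSeq500 sequencing.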

Another assay has as its target T2, ETV3L (Homo sapiens, UniProt Q6ZN32 1-361).
T2 sequence: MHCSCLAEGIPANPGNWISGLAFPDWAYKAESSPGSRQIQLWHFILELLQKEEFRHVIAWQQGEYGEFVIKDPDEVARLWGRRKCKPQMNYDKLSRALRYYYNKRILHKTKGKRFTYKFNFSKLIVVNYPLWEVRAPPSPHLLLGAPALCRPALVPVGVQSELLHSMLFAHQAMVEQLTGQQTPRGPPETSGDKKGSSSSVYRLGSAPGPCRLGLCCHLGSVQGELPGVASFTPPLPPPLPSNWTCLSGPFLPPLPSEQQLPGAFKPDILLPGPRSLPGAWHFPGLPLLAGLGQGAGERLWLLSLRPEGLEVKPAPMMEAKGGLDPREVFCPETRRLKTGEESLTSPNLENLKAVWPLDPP
Summed up:
as §1

Another assay concerns the target T3, ETS2 (Homo sapiens, UniProt P15036 1-469).
T3 sequence: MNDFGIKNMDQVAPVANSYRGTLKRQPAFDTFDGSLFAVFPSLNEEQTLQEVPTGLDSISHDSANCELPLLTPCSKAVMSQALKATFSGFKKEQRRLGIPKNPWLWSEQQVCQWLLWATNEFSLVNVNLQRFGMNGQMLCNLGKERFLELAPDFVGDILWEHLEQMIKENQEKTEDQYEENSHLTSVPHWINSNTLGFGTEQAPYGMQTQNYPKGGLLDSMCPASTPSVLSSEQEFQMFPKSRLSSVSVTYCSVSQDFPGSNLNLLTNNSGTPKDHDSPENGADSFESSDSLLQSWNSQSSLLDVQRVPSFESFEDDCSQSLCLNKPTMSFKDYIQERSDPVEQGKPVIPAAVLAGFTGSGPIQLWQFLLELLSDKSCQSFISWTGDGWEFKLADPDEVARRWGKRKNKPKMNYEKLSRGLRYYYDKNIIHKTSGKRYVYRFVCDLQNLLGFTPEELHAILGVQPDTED
Summed up:
as §1

A further assay addresses T4, SPDEF (Homo sapiens, UniProt O95238 1-335).
T4 sequence: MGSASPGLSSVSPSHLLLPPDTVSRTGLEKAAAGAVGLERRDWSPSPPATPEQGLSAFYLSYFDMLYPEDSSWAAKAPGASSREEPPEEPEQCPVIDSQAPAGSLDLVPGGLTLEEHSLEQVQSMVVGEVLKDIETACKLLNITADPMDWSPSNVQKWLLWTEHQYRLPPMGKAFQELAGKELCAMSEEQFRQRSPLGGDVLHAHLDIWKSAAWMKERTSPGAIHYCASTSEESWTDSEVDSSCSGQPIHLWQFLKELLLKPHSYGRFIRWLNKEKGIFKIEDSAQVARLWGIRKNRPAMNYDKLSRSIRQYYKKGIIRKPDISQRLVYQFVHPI
The procedure, abridged:
as §1

Another assay has as its target T5, ETV7 (Homo sapiens, UniProt Q9Y603 1-341).
T5 sequence: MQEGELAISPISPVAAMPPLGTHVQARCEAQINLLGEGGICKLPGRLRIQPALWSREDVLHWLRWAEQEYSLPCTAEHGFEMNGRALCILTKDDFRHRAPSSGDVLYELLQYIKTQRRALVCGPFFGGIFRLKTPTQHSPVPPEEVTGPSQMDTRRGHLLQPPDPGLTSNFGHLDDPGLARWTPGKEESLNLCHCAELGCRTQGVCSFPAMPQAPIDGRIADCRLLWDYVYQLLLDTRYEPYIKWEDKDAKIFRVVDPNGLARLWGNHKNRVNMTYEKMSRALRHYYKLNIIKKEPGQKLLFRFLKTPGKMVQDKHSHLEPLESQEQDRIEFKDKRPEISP
The procedure, abridged:
as §1

The next assay addresses T6, ELF5 (Homo sapiens, UniProt Q9UKW6-2 1-255).
T6 sequence: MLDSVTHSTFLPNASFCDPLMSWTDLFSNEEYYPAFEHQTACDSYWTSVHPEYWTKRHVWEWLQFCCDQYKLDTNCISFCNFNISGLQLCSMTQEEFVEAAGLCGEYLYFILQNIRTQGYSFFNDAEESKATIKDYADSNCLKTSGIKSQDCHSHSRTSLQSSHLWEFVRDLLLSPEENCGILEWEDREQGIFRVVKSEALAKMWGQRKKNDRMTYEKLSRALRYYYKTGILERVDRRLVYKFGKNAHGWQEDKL
Summed up: as §1

The target of the next assay is T7, ETV3 (Homo sapiens, UniProt P41162-2 1-143).
T7 sequence: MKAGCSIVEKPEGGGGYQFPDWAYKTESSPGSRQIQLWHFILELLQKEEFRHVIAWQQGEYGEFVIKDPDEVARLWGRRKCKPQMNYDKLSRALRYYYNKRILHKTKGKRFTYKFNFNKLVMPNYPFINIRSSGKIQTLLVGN
The procedure, abridged: as §1

The target in the next assay is ETV6 (Homo sapiens, UniProt P41212 1-452). The procedure, abridged: as §1
ETV6, sequence (P41212 whole entry): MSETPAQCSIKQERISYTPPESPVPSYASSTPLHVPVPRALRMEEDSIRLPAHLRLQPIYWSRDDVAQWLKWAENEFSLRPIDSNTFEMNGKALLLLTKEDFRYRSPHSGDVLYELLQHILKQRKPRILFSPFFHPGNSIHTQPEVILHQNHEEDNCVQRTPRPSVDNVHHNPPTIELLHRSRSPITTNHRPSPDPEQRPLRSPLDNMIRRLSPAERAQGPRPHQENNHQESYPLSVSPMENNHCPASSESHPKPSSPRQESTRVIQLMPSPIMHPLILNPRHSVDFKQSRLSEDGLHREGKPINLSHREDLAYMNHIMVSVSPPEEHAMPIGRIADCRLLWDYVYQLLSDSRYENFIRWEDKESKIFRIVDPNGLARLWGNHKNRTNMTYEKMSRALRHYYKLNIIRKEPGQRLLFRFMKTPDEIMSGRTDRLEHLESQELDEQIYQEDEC

With CCCCCG, the binding signal in the assay with ERF is 1.17 fold enrichment (6-mer frequency, TF over GST control); with ETV3L, 1.13 fold enrichment (6-mer frequency, TF over GST control); with ETS2 it was 1.06 fold enrichment (6-mer frequency, TF over GST control); with SPDEF, 1.13 fold enrichment (6-mer frequency, TF over GST control); in the assay with ETV7 it was 1.05 fold enrichment (6-mer frequency, TF over GST control); with ELF5 it was 1.07 fold enrichment (6-mer frequency, TF over GST control). In addition, the binding signal with ETV3 is 1.22 fold enrichment (6-mer frequency, TF over GST control); with ETV6, 1.12 fold enrichment (6-mer frequency, TF over GST control).
With GTTTTG, the binding signal with ERF was 1.25 fold enrichment (6-mer frequency, TF over GST control); with ETV3L it was 1.16 fold enrichment (6-mer frequency, TF over GST control); with ETS2, 1.1 fold enrichment (6-mer frequency, TF over GST control); in the assay with SPDEF, 1.24 fold enrichment (6-mer frequency, TF over GST control); in the assay with ETV7, 1.13 fold enrichment (6-mer frequency, TF over GST control); with ELF5, 1.13 fold enrichment (6-mer frequency, TF over GST control). Moreover, the binding signal is 1.13 fold enrichment (6-mer frequency, TF over GST control) with ETV3 and 1.15 fold enrichment (6-mer frequency, TF over GST control) in the assay with ETV6.
On to AAATTA, for which the binding signal was 1.26 fold enrichment (6-mer frequency, TF over GST control) with ERF; 1.31 fold enrichment (6-mer frequency, TF over GST control) in the assay with ETV3L; 1.27 fold enrichment (6-mer frequency, TF over GST control) in the assay with ETS2; 1.18 fold enrichment (6-mer frequency, TF over GST control) in the assay with SPDEF; 1.32 fold enrichment (6-mer frequency, TF over GST control) with ETV7; 1.24 fold enrichment (6-mer frequency, TF over GST control) with ELF5. Besides, the binding signal was 1.29 fold enrichment (6-mer frequency, TF over GST control) in the assay with ETV3 and 1.25 fold enrichment (6-mer frequency, TF over GST control) in the assay with ETV6.
For the sequence TATGCG, the binding signal in the assay with ERF is 1.23 fold enrichment (6-mer frequency, TF over GST control); in the assay with ETV3L, 1.39 fold enrichment (6-mer frequency, TF over GST control); with ETS2, 1.43 fold enrichment (6-mer frequency, TF over GST control); with SPDEF it was 1.36 fold enrichment (6-mer frequency, TF over GST control); with ETV7, 1.51 fold enrichment (6-mer frequency, TF over GST control); in the assay with ELF5 it was 1.32 fold enrichment (6-mer frequency, TF over GST control). For the same sequence, the binding signal with ETV3 was 1.58 fold enrichment (6-mer frequency, TF over GST control); in the assay with ETV6, 1.22 fold enrichment (6-mer frequency, TF over GST control).
TCCGCG: the binding signal with ERF was 1.22 fold enrichment (6-mer frequency, TF over GST control); with ETV3L, 1.29 fold enrichment (6-mer frequency, TF over GST control); with ETS2, 1.36 fold enrichment (6-mer frequency, TF over GST control); with SPDEF it was 1.4 fold enrichment (6-mer frequency, TF over GST control); with ETV7 it was 1.31 fold enrichment (6-mer frequency, TF over GST control); with ELF5 it was 1.55 fold enrichment (6-mer frequency, TF over GST control). Besides, the binding signal with ETV3 was 1.37 fold enrichment (6-mer frequency, TF over GST control); in the assay with ETV6, 1.25 fold enrichment (6-mer frequency, TF over GST control).
For CCTCCG, the binding signal was 1.41 fold enrichment (6-mer frequency, TF over GST control) with ERF; 1.65 fold enrichment (6-mer frequency, TF over GST control) with ETV3L; 1.31 fold enrichment (6-mer frequency, TF over GST control) with ETS2; 1.36 fold enrichment (6-mer frequency, TF over GST control) with SPDEF; 1.2 fold enrichment (6-mer frequency, TF over GST control) with ETV7; 1.35 fold enrichment (6-mer frequency, TF over GST control) in the assay with ELF5. Also, the binding signal with ETV3 is 1.3 fold enrichment (6-mer frequency, TF over GST control); with ETV6 it was 1.31 fold enrichment (6-mer frequency, TF over GST control).
For TACTAA, the binding signal was 1.2 fold enrichment (6-mer frequency, TF over GST control) with ERF; 1.23 fold enrichment (6-mer frequency, TF over GST control) in the assay with ETV3L; 1.21 fold enrichment (6-mer frequency, TF over GST control) in the assay with ETS2; 1.22 fold enrichment (6-mer frequency, TF over GST control) with SPDEF; 1.35 fold enrichment (6-mer frequency, TF over GST control) with ETV7; 1.25 fold enrichment (6-mer frequency, TF over GST control) in the assay with ELF5. The binding signal in the assay with ETV3 is 1.19 fold enrichment (6-mer frequency, TF over GST control); with ETV6, 1.24 fold enrichment (6-mer frequency, TF over GST control).
Turning to TCTTTT, the binding signal with ERF was 1.46 fold enrichment (6-mer frequency, TF over GST control); with ETV3L, 1.54 fold enrichment (6-mer frequency, TF over GST control); in the assay with ETS2, 1.47 fold enrichment (6-mer frequency, TF over GST control); with SPDEF, 1.4 fold enrichment (6-mer frequency, TF over GST control); with ETV7, 1.56 fold enrichment (6-mer frequency, TF over GST control); with ELF5, 1.43 fold enrichment (6-mer frequency, TF over GST control). In addition, the binding signal was 1.5 fold enrichment (6-mer frequency, TF over GST control) with ETV3 and 1.41 fold enrichment (6-mer frequency, TF over GST control) in the assay with ETV6.
